Compounds without any hit were thinned out: in the full panel of roughly 83,000, 20% have a hit.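 In brief: 96-well plates, 48 h treatment, single concentration, percent growth endpoint.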 Active and inactive are the calls of the source. The calls were made as follows: active = growth percent below 10; inactive = the rest.

The test system of the assay is MDA-MB-468 breast. Kind of assay: NCI-60 one-dose screen, 48 h (100 = growth as untreated, 0 = no growth, -100 = all killed). The following applies: 10 µM unless noted.
In the case of `CCc1n(Cc2ccc3ccccc3n2)cc[n+]1Cc1ccc2ccccc2n1`, the growth was -30.1% (active).
As to `COc1cc(C2CC(c3ccc(Cl)cc3)=NN2C(C)=O)ccc1Oc1nc2c(c(=O)n(C)c(=O)n2C)n1C` (stereo not drawn), the growth is 76.6% (inactive).
As for `CCOC(=O)CC(C#N)(CC(=O)OCC)C(=O)OCC`, the figure is 96.9% (inactive).

The record behind these values is PubChem BioAssay (NCI).
